Bioassay records: PubChem, NMMLSC
Anthrax LF inh2 = inhibitors of Bacillus anthracis lethal factor protease | P15917 | multiplex microsphere protease cleavage assay, LF | inhibition, % at 10 µM | 360,000 compounds, 0.12% hits
Target sequence (P15917 whole entry, looked up): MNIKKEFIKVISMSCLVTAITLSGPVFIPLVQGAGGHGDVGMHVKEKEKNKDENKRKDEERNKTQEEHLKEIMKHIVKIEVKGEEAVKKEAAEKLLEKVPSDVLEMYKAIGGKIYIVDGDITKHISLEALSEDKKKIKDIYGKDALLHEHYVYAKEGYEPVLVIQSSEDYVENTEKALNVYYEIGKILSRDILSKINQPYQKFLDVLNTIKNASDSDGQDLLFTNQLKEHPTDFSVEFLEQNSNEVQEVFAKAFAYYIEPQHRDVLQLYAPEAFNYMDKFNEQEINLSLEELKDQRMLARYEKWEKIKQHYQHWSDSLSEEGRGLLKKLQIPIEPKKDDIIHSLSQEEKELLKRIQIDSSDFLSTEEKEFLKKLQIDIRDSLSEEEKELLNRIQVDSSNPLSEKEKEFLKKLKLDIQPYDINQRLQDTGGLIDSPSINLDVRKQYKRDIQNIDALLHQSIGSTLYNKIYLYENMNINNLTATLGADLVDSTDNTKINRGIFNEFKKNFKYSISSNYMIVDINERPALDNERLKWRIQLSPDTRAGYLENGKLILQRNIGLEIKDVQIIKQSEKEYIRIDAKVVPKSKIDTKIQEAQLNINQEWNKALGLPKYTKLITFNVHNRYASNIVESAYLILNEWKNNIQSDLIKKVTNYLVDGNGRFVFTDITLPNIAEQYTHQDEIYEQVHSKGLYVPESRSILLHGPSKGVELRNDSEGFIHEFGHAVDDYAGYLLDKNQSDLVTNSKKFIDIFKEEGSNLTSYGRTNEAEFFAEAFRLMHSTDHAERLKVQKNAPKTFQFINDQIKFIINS
Autofluor counter = counter-screen for toxin protease inhibitors: compound fluorescence | compound autofluorescence counterscreen, microsphere flow cytometry; stronger effect = higher value | fluorescence intensity (concentration not given with the values) | 360,000 compounds, 3.1% hits; in the data active = fluorescence intensity above about 16000; inconclusive = no clear call, values can overlap the other calls
BoNT-F LC inh = inhibitors of Botulinum neurotoxin F light chain protease; AID 588497; inhibition, % at 10 µM; 360,000 compounds, 0.22% hits; Multiplex microsphere protease cleavage assay, flow cytometry; in the data active = inhibition above about 35%, passing the limit was not always enough; inconclusive = no clear call, values can overlap the other calls
BoNT A protease = inhibitors of Botulinum neurotoxin A light chain protease | inhibition, % at 10 µM | multiplex microsphere protease substrate cleavage, flow cytometry | 360,000 compounds, 0.17% hits
A number is an active result; n = inactive; u = inconclusive. A selection: hits, their analogues and other compounds. The true share with any hit is near 3.5%. Rule as the data show it, unless noted: active = inhibition above about 30%; inconclusive = no clear call, values can overlap the other calls; inactive = below that.

SMILES | Anthrax LF inh2 | Autofluor counter | BoNT-F LC inh | BoNT A protease
OC(c1ccc(Cl)c(F)c1)c1ncc(-c2cccc(F)c2)[nH]1 (stereo unspecified) | n | n | n | n
CCOc1c(Cl)cc(CNc2ccc(N3CCCC3)cc2)cc1OC | n | n | n | n
COCCNCc1ccccc1 | n | 24425 | n | n
Cc1nn(CCc2n[nH]c(=S)n2C)c(C)c1Br | n | n | n | n
CCOc1ccccc1-n1c(SCC(N)=O)nnc1-c1ccccc1 | n | 16659 | n | u
COc1ccc(CNC(=O)c2sc(=S)n(-c3ccc(OC)cc3)c2N)cc1 | n | 19355 | n | n
Cc1cc(NC(=O)c2cccc(S(=O)(=O)N3CCCCCC3)c2)no1 | n | 17368 | n | n
COc1ccc(OCC(=O)NNc2c3ccccc3nc3ccccc23)cc1 | n | 16716 | n | n
Cc1sc(NC(=S)NC(=O)c2ccc(C(C)(C)C)cc2)c(C#N)c1C | n | 21363 | n | n
Cc1cc(C)c(C#N)c(SCC(=O)NC(C)(C)C)n1 | n | n | n | n
COc1ccc(C(=O)N2CCCC(C(=O)N3CCCCCC3)C2)cc1 (stereo unspecified) | n | 20377 | n | n
COc1ccc(S(=O)(=O)N2CCC(C(=O)N[C@@H](C)C(=O)NCc3ccco3)CC2)cc1 | n | n | n | n
Cc1cc(Cl)ccc1C(O)c1ncc(-c2ccc(F)cc2)[nH]1 (stereo unspecified) | n | n | n | n
CCCCN1C(=O)NC(NS(=O)(=O)c2ccc(N)cc2)(C(F)(F)F)C1=O (stereo unspecified) | n | 19835 | n | n
CCOC(=O)c1cc(C#N)c(NCc2ccccc2)nc1C | n | n | n | n
Cc1cc2c(SCC(=O)Nc3cccc(O)c3)ncnc2s1 | n | n | n | n
CC(C)CC(=O)c1c[nH]c(C(=O)NCCCn2ccnc2)c1 | n | 19657 | n | n
CSCCC(NC(=O)c1ccccc1)C(=O)NC1CC1 (stereo unspecified) | n | 23748 | n | u
Clc1ccc2c(-c3ccccc3)nc(-c3cccs3)nc2c1 | n | n | n | n
COc1cccc(CSc2nc3sc(C)c(C)c3c(=O)n2Cc2ccco2)c1 | n | 19855 | n | n
COc1ccc(/C=C/C(=O)OC(C)CN2CCOCC2)cc1 (stereo unspecified) | n | 17262 | n | n
CCN(CC)c1ccc(C=Nc2ccc(C)cc2)c(O)c1 | n | n | n | n
CCOC(=O)c1sc(=S)n(-c2ccc(OC)cc2)c1C | n | n | u | n
Cc1ccc2[nH]c3c(c2c1)CN(C(=O)CN1CC(C)OC(C)C1)CC3 (stereo unspecified) | n | 17955 | u | n
Cc1nn(C)cc1/C=N/n1nnnc1N | n | 17300 | n | n
SMILES | Anthrax LF inh2 | Autofluor counter | BoNT-F LC inh | BoNT A protease
Cc1cc(N/C(=N\S(=O)(=O)c2ccc(F)cc2F)c2ccccc2)no1 | n | 17822 | n | n
CCCCCCSc1cc(-c2nc3cc(C)ccn3c2NC2CCCCC2)ccc1OC | n | n | n | n
Cc1ccc(CN(C)C(=O)c2ccc(S(=O)(=O)N(C)c3ccccc3)cc2)o1 | n | n | n | n
CCOC(=O)c1c(C2COc3ccccc3O2)csc1NC(=O)c1ccco1 (stereo unspecified) | n | 21244 | n | n
O=C1CN(C(=O)CN2CCN(S(=O)(=O)c3ccccc3F)CC2)c2ccccc2N1 | n | n | n | n
Cc1cccc(-n2c(SCC(=O)NCc3ccco3)nnc2-c2ccco2)c1 | n | n | n | n
Cc1ccc(CNC(=O)C2CCC(=O)N(Cc3cccc(F)c3)C2)s1 (stereo unspecified) | n | n | n | n
CC(C)C(NS(=O)(=O)c1c(Cl)cccc1Cl)C(=O)OCC(=O)c1c[nH]c2ccccc12 (stereo unspecified) | n | n | n | 58
CCSc1nnc2n1C(C)(C)Cc1ccccc1-2 | n | n | n | n
Fc1ccc(CNn2cnnc2SCc2ccc(F)cc2)cc1 | n | n | n | n
O=c1c2cc(N3CCOCC3)ccc2[nH]c(=S)n1CC1CCCO1 (stereo unspecified) | n | 22212 | n | n
Nc1[nH]c(C(=O)c2ccccc2)c(-c2ccc(Br)cc2)c1C(=O)c1ccc(Br)cc1 | n | n | n | n
N#C/C(C(=O)c1ccccc1)=C1/CCCN1 | n | 23223 | n | n
O=C(c1cnc(-c2ccc(Cl)cc2)s1)c1ccc(Cl)cc1Cl | n | 16515 | n | n
CNc1cc(-c2ccc(O)cc2C)ncn1 | n | n | n | n
Cc1ccc(-c2nc3s/c(=C\c4ccco4)c(=O)n3n2)cc1 | n | n | n | n
COc1cccc(-c2cnc(C(O)c3ccc(CN4CCCC4)cc3)[nH]2)c1 (stereo unspecified) | n | n | n | n
O=C1CN(C(=O)CSc2ccccn2)c2ccccc2N1 | n | n | n | n
CCOC(=O)c1ccc(NC(=O)Cn2nnc(-c3ccc(F)cc3)n2)cc1 | n | 23033 | n | n
CCCCOC(=O)C1=C(C)Nc2ncnn2C1c1cc(OC)ccc1OC (stereo unspecified) | n | 19006 | n | n
COCCn1c(SCC(=O)N2CCC(C)CC2)nc2ccccc2c1=O | n | n | n | n
CC1(C(=O)O)CCCN(C(=O)c2ccc(OC(F)F)cc2)C1 (stereo unspecified) | n | n | n | n
Cc1cccc(-n2c(-c3csc(C(C)C)c3)n[nH]c2=S)c1 | n | 20031 | n | n
COc1cccc(CNn2cnnc2)c1OCc1ccccc1F | n | 20043 | n | u
O=C(Nc1ccc2c(c1)OCCO2)c1ccc(S(=O)(=O)N2CCCCC2)cc1 | n | 16458 | n | n
SMILES | Anthrax LF inh2 | Autofluor counter | BoNT-F LC inh | BoNT A protease
O=c1cc(O)n(-c2ccccc2)c(=S)[nH]1 | n | n | u | n
Cc1ccccc1C(=O)NNC(=O)C(=O)Nc1cccc(Cl)c1C | n | 20831 | n | n
O=C1CSCc2nc3ccccc3n21 | n | n | n | n
O=C(Nc1ccc2c(c1)OCCO2)C1c2ccccc2OCC(=O)N1CCc1c[nH]c2ccccc12 (stereo unspecified) | n | n | n | n
COc1ccc(C(=O)Nc2cc(C(C)=O)c(C)oc2=O)cc1 | n | n | n | n
CCOC(=O)C1=C(C)OC(N)=C(C(=O)OCC)[C@@]12C(=O)N(CC(N)=O)c1ccccc12 | n | n | n | n
Cc1ccc(C(=O)NCc2ccc(N3CCN(C(=O)OC(C)(C)C)CC3)cc2)cc1 | n | 23049 | n | u
O=C(Cc1ccccc1)Nc1c2c(nn1-c1cccc(Cl)c1)CS(=O)(=O)C2 | n | 20201 | n | n
CCCOc1ccccc1N1C(=O)CC(N2CCOCC2)C1=O (stereo unspecified) | n | 23760 | n | n
Clc1ccc(NN(Cc2ccncc2)c2ccc(Cl)cc2)cc1 | n | n | n | n
